Measurements taken from PubChem BioAssay (NCATS).
Inconclusive results are not listed. Active and inactive are the calls of the source. Calls follow the shape of the dose curve; as a rule, active = well fitted curve in the direction sought with a large enough effect; inconclusive = small, poorly fitted or top-dose-only effect, or another doubt; inactive = no such curve, though single readings can be large; an effect the other way counts as inactive or inconclusive.

Tests used:
[1] = qHTS to identify inhibitors of the type 1 interferon - major histocompatibility complex class I in skeletal muscle: primary screen against the NCATS Pharmaceutical Collection (AID 1347407);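 also: luminescence of HiBiT knocked into endogenous HLA-B as interferon-induced MHC class I level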
Method in brief: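 Compounds […] were added to CRISPR-engineered HLA-B-HiBiT C25cl48 human myoblasts with 4.0 ng/ml IFN-beta. After 24 hrs at 37 C, cells were lysed and HiBiT luminescence measured.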

[2] = target: Protein phosphatase 1D (Homo sapiens) (UniProt O15297); assay: RapidFire Mass Spectrometry qHTS Assay for Modulators of WT P53-Induced Phosphatase 1 (WIP1) (AID 1347424); also: series mostly up to about 63 µM
Protein phosphatase 1D (Homo sapiens), sequence (O15297 whole entry, looked up): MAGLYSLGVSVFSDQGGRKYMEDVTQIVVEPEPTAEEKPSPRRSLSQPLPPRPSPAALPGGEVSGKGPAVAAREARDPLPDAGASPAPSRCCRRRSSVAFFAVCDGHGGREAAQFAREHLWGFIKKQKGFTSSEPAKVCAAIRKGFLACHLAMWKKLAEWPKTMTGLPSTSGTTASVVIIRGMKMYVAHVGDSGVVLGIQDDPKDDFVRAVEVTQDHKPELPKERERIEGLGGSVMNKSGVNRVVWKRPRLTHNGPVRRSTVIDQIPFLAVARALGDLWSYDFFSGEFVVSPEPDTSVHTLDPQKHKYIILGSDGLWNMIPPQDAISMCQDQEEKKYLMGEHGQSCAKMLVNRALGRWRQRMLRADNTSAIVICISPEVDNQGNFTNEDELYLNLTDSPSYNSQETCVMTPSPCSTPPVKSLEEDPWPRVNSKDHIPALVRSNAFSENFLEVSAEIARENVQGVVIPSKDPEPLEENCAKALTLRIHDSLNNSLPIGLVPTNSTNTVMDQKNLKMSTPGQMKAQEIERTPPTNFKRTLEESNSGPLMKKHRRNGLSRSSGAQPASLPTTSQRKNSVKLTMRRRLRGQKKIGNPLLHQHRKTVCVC
Method in brief: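 RapidFire MS readout of dephosphorylated VEPPL-S-QETFS product, with 1 uM isotope-labelled peptide standard. Reaction: 10 nM WIP1, 2 uM phosphopeptide substrate, 5 min, room temperature, after 1 h compound preincubation; stopped with 0.5% formic acid.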

[3] = target: Protein phosphatase 1D (Homo sapiens) (UniProt O15297); assay: Rhodamine-PBP qHTS Assay for Modulators of WT P53-Induced Phosphatase 1 (WIP1) (AID 1347425)
Method in brief: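 Read-out: Rhodamine-PBP fluorescence (ex 525/em 598 nm) for released Pi, read each minute for 11 min after adding 10 uM VEPPL-pS-QETFS; signal taken as f1 minus pre-substrate f0. Enzyme 5 nM WIP1 with 1 hr room-temperature compound preincubation.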

[4] = Primary qHTS for inhibitors of La Crosse Virus (LACV) - induced cell death in SH-SY5Y cells (AID 1508616);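 also: top concentration of the series differs between compounds; higher means more rescue of cells from virus-induced death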
Method in brief: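 SH-SY5Y, 6000 cells/well; cpd via pin tool in DMSO; LACV 0.01 MOI; 6 d 37C 5% CO2; ATPLite, 5 min RT; luminescence normalized to ±virus DMSO controls.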

[5] = target: Calcium and integrin-binding protein 1 (Homo sapiens) (UniProt Q99828); assay: Primary qHTS for Identification of Calcium Integrin Binding Protein 1 (CIB1) Competitor (AID 1508620);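 also: GST tagged CIB1 binding a fluorescein labelled alphaIIb integrin peptide tracer; top concentration of the series differs between compounds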
Calcium and integrin-binding protein 1 (Homo sapiens), sequence (Q99828 whole entry, looked up): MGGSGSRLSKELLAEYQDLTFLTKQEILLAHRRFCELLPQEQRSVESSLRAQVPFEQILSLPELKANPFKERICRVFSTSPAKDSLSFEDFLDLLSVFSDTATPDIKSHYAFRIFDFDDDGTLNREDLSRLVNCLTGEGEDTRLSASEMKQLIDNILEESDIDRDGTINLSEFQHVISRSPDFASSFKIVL
Method in brief: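 Fluorescence polarization competition: GST-tagged CIB1 (1 uM final) preincubated with compound 15 min at room temperature, then FITC-labelled alphaIIb peptide (100 nM final) added. After 15 min at room temperature, polarization read at Ex 480/Em 540.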

Measured: Potency

Cc1cc(O)c(C)c(C)c1O
inactive: all assays above

CC(C)CCCC(C)NCCC(C)C (stereo not given)
inactive: all assays above

CC(=O)OCC(=O)[C@@]1(O)[C@H](OC(C)=O)C[C@H]2[C@@H]3CCC4=CC(=O)C=C[C@]4(C)[C@@]3(F)[C@@H](O)C[C@@]21C
inactive: all assays above

CCOC(=O)NNc1nncc2ccccc12
inactive: all assays above

CN1CCN(N)CC1
inactive: all assays above

C/C(=N/NC(=O)c1ccncc1)C(=O)O
inactive: all assays above

O=C(O)[C@H](O)[C@@H](O)[C@H](O[C@@H]1O[C@H](CO)[C@H](O)[C@H](O)[C@H]1O)[C@H](O)CO
inactive: all assays above
